SMILES strings stand for the structures. Inconclusive results are not listed. Where a call stands in place of a potency, no number is given. Active and inactive are the calls of the source. Calls follow the shape of the dose curve; as a rule, active = well fitted inhibition curve with a large enough effect; inconclusive = small, poorly fitted or top-dose-only effect; inactive = flat fitted curve, though single readings scatter.

In this assay the target is Aldehyde dehydrogenase, mitochondrial (Homo sapiens) (UniProt P05091). The assay can be described thus: qHTS for Inhibitors of the Aldehyde Dehydrogenase Family (ALDH2) Primary screen (AID 2061308). Also: nearly all actives have a fitted effect of over 55% in size. Particulars: ALDH2 enzyme inhibition qHTS, 1536-well; series mostly up to 56 µM.
Take `CC(C)CCn1c(CN2CCN(C(=O)C(C)C)CC2)nc2c1c(=O)n(C)c(=O)n2C`: the Potency entry was “inactive”.

With `O=C(OCC#CCSc1nnc(-c2ccc(F)cc2)o1)c1ccc(F)cc1`, the Potency result is “inactive”.

Turning to `CC(=O)c1cccc(NC(=O)Nc2nnc(-c3ccncc3)s2)c1`, the Potency entry was “inactive”.

With `Cc1cc2c(s1)c1cnn(Cc3cc(F)ccc3C)c(=O)c1n2C`, the Potency entry was “inactive”.

In the case of `COc1cccc(-c2nc3cc(NC(=O)c4ccc(C)c([N+](=O)[O-])c4)ccc3o2)c1`, the Potency entry is “inactive”.

As to `CC(=O)c1ccc(O[C@@H]2O[C@H](CO)[C@@H](O)[C@H](O)[C@H]2O)cc1`, the Potency result was “inactive”.

Regarding `Cc1ccc(NC(=O)c2ccc(-c3nc4ccccc4[nH]3)cc2)cc1Br`, the Potency result was “inactive”.

Take `FC(F)(F)c1cccc(N2CCN(C(=S)Nc3ncnc4ccccc34)CC2)c1`: the Potency entry is “inactive”.

On to `Clc1ccc2ncc(-c3cccc(NC4CCNC4)n3)n2c1` (configuration not stated), for which the Potency result is “inactive”.

As to `FC(F)(F)c1cccc(-c2nc(NCc3ccc(-c4cccnc4)cc3)c3ccccc3n2)c1`, the Potency result was “inactive”.

Regarding `N=c1c2c(ncn1CCN1CCOCC1)Oc1ccc3ccccc3c1C2c1ccccc1` (configuration not stated), the Potency entry was “inactive”.

As to `Cc1ccc(OCCn2c(CCNC(=O)c3ccc(C(F)(F)F)cc3)nc3ccccc32)cc1`, the Potency result was “inactive”.

Consider `CCC(C)/C=C(C)/C=C/C1=CC2=CC(=O)C(C)(O)C(OC(C)=O)C2CO1` (configuration not stated), for which the Potency result is “inactive”.

Regarding `C/C(=C\c1ccsc1)C1Nc2cccc3cccc(c23)N1`, the Potency entry is “inactive”.

Consider `Cc1ccc(NS(=O)(=O)c2ccc3c(c2)CCC(=O)N3)cc1`, for which the Potency entry was “inactive”.

As to `COc1ccc(CNc2nc(-c3ccccc3C(F)(F)F)nc3ccccc23)cc1`, the Potency result is “inactive”.

Turning to `Cc1ccc(N[S+](=O)([O-])c2cc3c(cc2Cl)CCC(=O)N3)cc1Br`, the Potency result is “inactive”.

The values above are taken from PubChem BioAssay (NCATS).
